# This is a sample that favours compounds with a hit; in the whole collection about 1.4% have one here.
# Mtb MbtI inh: MbtI salicylate synthase inhibitors, primary screen, biochemical, fluorescence intensity; inhibition, % (concentration not given with the values); P9WFX0; 100,000 compounds, 0.89% hits; purified MbtI enzyme, fluorescence intensity read-out; in the data active = inhibition mostly above about 56%, no sharp cut-off; inactive = mostly below about 77%
# Polio RdRp inh: poliovirus RdRp elongation inhibitors, primary screen, biochemical, fluorescence polarization, total intensity; Genome polyprotein (Poliovirus type 1 (strain Mahoney)), P03300; poliovirus polymerase elongation; stronger effect = lower value; % elongation, % (compound at 16.7 µg/mL); 150,000 compounds, 0.66% hits; in the data active = % elongation below about 90%
# Target sequence (P03300 1749-2209 limits assumed): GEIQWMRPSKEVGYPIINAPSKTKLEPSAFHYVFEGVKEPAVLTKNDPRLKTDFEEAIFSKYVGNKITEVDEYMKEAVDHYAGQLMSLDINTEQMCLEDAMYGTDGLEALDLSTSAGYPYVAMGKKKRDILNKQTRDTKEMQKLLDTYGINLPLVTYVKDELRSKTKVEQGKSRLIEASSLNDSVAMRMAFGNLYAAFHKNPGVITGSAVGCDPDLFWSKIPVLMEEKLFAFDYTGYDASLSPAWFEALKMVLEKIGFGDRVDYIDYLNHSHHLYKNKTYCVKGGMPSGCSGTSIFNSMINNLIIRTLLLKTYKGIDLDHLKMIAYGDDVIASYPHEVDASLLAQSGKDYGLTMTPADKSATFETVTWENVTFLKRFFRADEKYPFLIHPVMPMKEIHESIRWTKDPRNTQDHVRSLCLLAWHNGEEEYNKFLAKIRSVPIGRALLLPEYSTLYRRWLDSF
# Mtb MenB inh: M. tuberculosis MenB inhibitors, primary screen, biochemical, absorbance. 1,4-dihydroxy-2-naphthoyl-CoA synthase (Mycobacterium tuberculosis (strain ATCC 25618 / …. MenB enzyme assay, absorbance read-out. inhibition, % (concentration not given with the values). 100,000 compounds, 0.43% hits. AID 540299, 2011; in the data active = inhibition above about 21%, passing the limit was not always enough
# * = called active by the depositor; / = no result shown; ! = repeats disagree.
SMILES,Mtb MbtI inh,Polio RdRp inh,Mtb MenB inh
O=C(NCc1ccccc1)N1CCN(C(c2ccc(F)cc2)c2ccc(F)cc2)CC1,-7.7,103.0,-11.7
CC(=O)OCC(=O)Nc1ccccc1,-7.8,3.0*,-30.4
CC(=O)N(C)c1ccc(N=Cc2ccc(C)o2)cc1,0.8,102.0,-82.2
COc1ccc(CCN(C)c2nc(N)c3c(N)nc(SCC(=O)O)cc3c2C#N)cc1OC,-109.8,72.0*,-27.8
C=CCn1c(=S)[nH]c2cc(C(=O)O)ccc2c1=O,13.6,104.0,0.0
O=C(O)C1C2C=CC(C2)C1C(=O)N1CCC(Cc2ccccc2)CC1 (stereo not given),-8.6,/,/
N#CC1=C2SCN(C3CCCCC3)CN2C(=O)CC1c1ccc(Br)cc1 (stereo not given),/,95.0,/
O=C1C=CC(=O)C(CCCCCCC2=CC(=O)C=CC2=O)=C1,95.7*,101.0,11.3
CCN1C(=O)C(=Cc2ccc(OC(F)F)cc2)C(=O)N(CC)C1=S,54.5*,101.0,-85.5
S=C=NCCc1ccccc1,65.0*,89.0*,-23.2
O=S(=O)(c1ccc(I)cc1)N1CCCCCC1,1.1,102.0,-19.4
Cn1c2c(c(=O)n(C)c1=O)C(c1ccccc1)C(C#N)=C(N)O2 (stereo not given),/,85.0*,-18.7
CCC(C)N1CCN(Cc2cc(OC)c(OC)cc2OC)CC1 (stereo not given),3.8,102.0,36.5*
CCN1CCOC(CC(=O)Nc2cccc(OC)c2)C1=O (stereo not given),36.2,104.0,-24.6
O=c1cc(O)sc2ccccc12,30.8,101.0,-201.8
CCCC(=O)Oc1c(Sc2ccccc2)c(C)nn1-c1ccccc1,57.9*,/,/
Fc1ccccc1C1=CN2CCN=C2S1,-29.1,98.0,-6.2
Cc1ccc2nc(CCc3nc4ccc(C)cc4[nH]3)[nH]c2c1,-4.8,/,/
COC(=O)C1CN(C(=O)Cc2coc3cc4c(cc23)CCC4)c2ccccc2O1 (stereo not given),-12.7,108.0,-28.7
Cc1nc2c(c3nc(C#N)c(C#N)nc3n2Cc2ccco2)c2nc3ccccc3n12,-9.9,104.0,-26.9
Cc1ccc(NC(=O)N2CC=C(c3c[nH]c4ccccc34)CC2)cc1,-41.0,102.0,-14.3
O=C(CC(NC1CC1)C(=O)O)c1ccc(Cl)cc1 (stereo not given),/,104.0,34.8*
Cc1nn(-c2ccccc2)c2c1P(=S)(N1CCOCC1)N(C)C(c1ccccc1)=N2 (stereo not given),79.7,82.0*,-4.8
CCCN(Cc1nnc(-c2ccco2)o1)C(=O)CSc1nc2ccccc2n1C,102.2,106.0,-5.2
CCCNC(=O)Nc1cn(CC(C)C)c(=O)c2ccccc12,120.0,16.0*,1.3
SMILES,Mtb MbtI inh,Polio RdRp inh,Mtb MenB inh
Cc1nn(-c2ccccc2)c(C)c1C1NCCNC1=O (stereo not given),9.6,99.0,-33.9
N#Cc1c(N)cc(N)[nH]c1=S,96.8*,104.0,-0.9
CCn1cnc2sc3c(c2c1=O)CCCC3,0.6,99.0,6.1
O=C(COC(=O)c1ccc(-c2ccccc2)cc1)Nc1ccc(F)cc1,4.4,104.0,/
COC(=O)C1C(=O)C(C(=O)c2ccccc2)C(=O)CC1(C)C (stereo not given),-4.3,99.0,8.6
O=C1CCN(NC(=O)c2cccnc2)C(=O)N1,0.7,100.0,-12.1
O=C(Nc1sc2c(c1C(=O)NCc1ccco1)CCC2)c1ccc(F)cc1,27.4,104.0,/
O=C(OCc1nnc(-c2ccc(Cl)cc2)o1)c1ccc2c(c1)C(=O)N(Cc1ccco1)C2=O,-1.5,104.0,-10.1
Cc1c(C(=O)Nc2ccc(Cl)cc2)sc(N)c1C(N)=O,-49.5,95.0,-58.4
CCO/C=C1\C(=O)N(c2ccccc2)C(=O)c2ccccc21,-13.2,80.0*,/
CCc1nnsc1C(=O)Nc1sc2c(c1C(=O)NCC1CCCO1)CCCC2 (stereo not given),-5.5,105.0,-33.0
CCOc1cc(/C(O)=C(\C#N)c2nc3ccccc3[nH]2)cc(OCC)c1OCC,-17.6,100.0,-40.3
N#Cc1c(-c2cccs2)cc(-c2ccc(C(=O)O)cc2)nc1SCc1cccs1,/,78.0*,4.0
COc1ccc2c(c1)-c1nc(NC(=O)c3ccc(OC)c(Br)c3)sc1CC2,/,106.0,/
S=C(NC1CCCCC1)C(=S)NC1CCCCC1,37.1,82.0*,10.1
Cc1cc2ccccn2c1C(=O)c1ccco1,27.6,105.0,-276.0
CC(C)OC1(O)C(=O)c2ccccc2C(=O)C1(O)OC(C)C (stereo not given),/,9.0*,-18.7
c1cc(-c2cc(-c3nc4c5c(ncn4n3)CCC5)[nH]n2)ccn1,-4.7,99.0,5.0
COC(=O)c1c(-c2cccs2)csc1NC(=O)c1ccc(C(C)(C)C)cc1,/,77.0*,/
O=C(NCc1ccccc1)c1ccc2c(=O)n3nc(Nc4ccccc4)sc3nc2c1,37.8,98.0,7.3
CCCCNC1=NCCCS1,-6.3,105.0,-21.3
CCN(CC)Cc1cc(O)c(CN(CC)CC)cc1O,94.5*,98.0,/
COCCNC(=O)Cn1cc(/C=C(\C#N)C(N)=O)c2ccccc21,-5.5,103.0,-239.2
CCOc1ccc(S(=O)(=O)/N=C2/C=C(Sc3ncn[nH]3)C(=O)c3ccccc32)cc1,97.7,99.0,-20.8
O=C1C2CN3CCN(C2)CC1(c1ccccc1)C3,-0.5,/,/
SMILES,Mtb MbtI inh,Polio RdRp inh,Mtb MenB inh
O=C(NCCSc1nc2ccccc2o1)c1ccccc1,20.3,101.0,/
CC1CCN(S(=O)(=O)c2ccc(C(=O)NCc3ccco3)cc2)CC1,/,89.0*,-14.2
Cc1cccc(CC(=O)Nc2ccc3c(c2)OCCO3)c1,-10.4,102.0,-17.2
CC(C)Cn1c(=S)[nH]c2ccccc21,17.0,99.0,0.3
CCCc1ccc(OCC(=O)Nc2sc3c(c2C(=O)OC)CCCCC3)cc1,/,85.0*,/
NC1=NC(=O)C(C(=O)NC2(C(F)(F)F)Oc3cc(Cl)c(Cl)cc3O2)S1 (stereo not given),92.2*,105.0,0.3
CC(C)(C)/C(O)=C/c1nc2cc(Cl)ccc2oc1=O,10.0,102.0,27.9
O=C1C(NS(=O)(=O)c2ccccc2)=C/C(=N\S(=O)(=O)c2ccc(F)cc2)c2ccccc21,-2.1,78.0*,0.0
CN(C)CCC(=O)c1ccc2c(c1)OCO2,61.9,102.0,19.1
CCOc1ccc2c(c1)c(=O)c1cccnc1n2CC(=O)Nc1cccc(C)c1C,-8.1,104.0,-14.9
CCOC(=O)c1cnc2ccccc2c1NCCc1ccccc1,40.5,100.0,-1.0
Oc1c(Cl)cc(Cl)cc1/C=N/c1ccnn1-c1ccccc1,38.6,111.0,-58.0
COC(=O)COc1ccc2ccccc2c1,/,104.0,-11.9
O=C(CC1SC(=Nc2ccc(O)cc2)NC1=O)c1ccccc1 (stereo not given),4.9,103.0,-35.1
CCOC(=O)c1cc2c(ccn2C)n1Cc1ccc(OC(F)(F)F)cc1,26.7,100.0,-152.7
OCCN1CCN(c2ncnc3c2cnn3-c2ccc(Cl)c(Cl)c2)CC1,62.7,98.0,-4.9
CCc1cccc(NC(=O)c2ccc(CN3C(=O)C(C)=C(c4ccc(OC)cc4)S3(=O)=O)cc2)c1,/,8.0*,/
Cc1nc2c3ccccc3nc(NNC(=O)CCC(=O)N3CCN(c4ccc(F)cc4)CC3)n2n1,/,95.0,/
CN(C)S(=O)(=O)c1ccc(/C(O)=C2\C(=O)C(=O)N(Cc3cccnc3)C2c2cccnc2)cc1 (stereo not given),1.5,102.0,34.4*
CCCC(=O)Nc1nonc1-c1ccccc1,-8.0,103.0,10.5
CCc1cccc2c1=NC(=O)C=2c1c(C)[nH]n(-c2ccccc2)c1=O,84.9*,97.0,-4.3

# High-throughput results as filed in PubChem BioAssay.
